Consider 39 compounds from PubChem BioAssay (NCATS).

Molecules are shown by their SMILES. Values without a mark were called inactive. No rule for the calls is given here.
Potency is read from the fitted curve at half-maximal effect.

In the assay the test system is HIV-1 nucleocapsid protein NCp7 (binding to TG oligonucleotide). As to the kind of experiment: HIV Nucleocapsid (AID 346).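 Also: potency is for inhibitors that block NC binding and lower polarization.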 To be noted: HIV-1 NC / fluorescein-TGTGTGTG probe, fluorescence polarization. The method in brief: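 HIV-1 NC (100 nM) binding to fluorescein-labelled ssDNA TG4xF (10 nM) in Hepes pH 7.5, 250mM NaCl, 1uM ZnCl2, TCEP and 2-mercaptoethanol; compounds pin-transferred, 1 hr room temperature, fluorescence polarization read on CCD imager.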
Turning to `CC(=O)NCCNc1cc(-c2ccccc2CN(C)C)ncn1`, the Potency was more than 20 µM. Regarding `c1cn(-c2cc(-c3ccc4c(c3)OCO4)ncn2)cn1`, the Potency was more than 20 µM. Take `CCNc1ncc2nc(CCc3ccccc3)c(=O)n(CCC#N)c2n1`: the Potency was more than 20 µM. Take `Cn1cc(-c2nc3cnc(Oc4ccccc4)nc3n(C)c2=O)c2ccccc21`: the Potency was more than 20 µM. On to `N#Cc1cccc(NC(=O)N2CCC3(CC2)CCN(C(=O)c2cccc(F)c2)CC3)c1`, for which the Potency was more than 20 µM. Consider `c1ccc2c(N3CCNCC3)nc(-c3ccc4c(c3)OCO4)nc2c1`, for which the Potency is more than 20 µM.

For the compound `Cn1cccc1C(=O)N1CCC2(CC1)CN(C(=O)Nc1cccc(F)c1)C2`, the Potency is more than 20 µM. `O=c1c(-c2ccccc2)nc2cnc(Oc3ccccc3)nc2n1C1CC1`: the Potency is more than 20 µM. `COc1ccc(NC(=O)N2CC[C@@]3(CCCN(C(=O)c4c(C)noc4C)C3)C2)cc1`: the Potency was more than 20 µM. On to `COCCn1c(=O)c(-c2ccc(F)cc2)nc2cnc(OC)nc21`, for which the Potency was more than 20 µM. The same measure for `O=C(c1ccncc1)N1CCC2(CCCN(Cc3nccs3)C2)CC1`: more than 20 µM; for `COc1ccc(Oc2ncc3nc(C)c(=O)n(Cc4cccs4)c3n2)cc1`: more than 20 µM; for `COCCn1c(=O)c(-c2ccc(OC)cc2)nc2cnc(Nc3ccccc3)nc21`: more than 20 µM. In the case of `CN(Cc1ccco1)c1cc(-c2cccc(NS(C)(=O)=O)c2)ncn1`, the Potency is more than 20 µM. Consider `CN1CCN(c2ncc3nc(-c4ccc(F)cc4)c(=O)n(Cc4cccs4)c3n2)CC1`, for which the Potency was more than 20 µM. For the compound `CN(C)C(=O)c1ccc(-c2cncnc2N2CCNCC2)cc1`, the Potency was more than 20 µM. Turning to `Cn1c(=O)c(-c2ccc(F)cc2)nc2cnc(Oc3ccccc3)nc21`, the Potency was more than 20 µM. With `N#Cc1cccc(-c2nc(NCc3ccccc3)c3ccccc3n2)c1`, the Potency was more than 20 µM.

In the case of `N#Cc1cccc(NC(=O)N2CCC3(CC2)CCN(C(=O)c2ccco2)CC3)c1`, the Potency was more than 20 µM. The same measure for `COc1ccc(-c2nc3cnc(N4CCNCC4)nc3n(Cc3ccc(F)cc3)c2=O)cc1`: more than 20 µM; for `COc1ccc(NC(=O)N2CCC3(CC2)CCN(C(=O)c2cccn2C)CC3)cc1`: more than 20 µM; for `COc1cccc(-c2nc(N3CCNCC3)c3ccccc3n2)c1`: more than 20 µM. For `COc1ccccc1CN1CC[C@@]2(CCCN(C(=O)c3cc(C(F)(F)F)cc(C(F)(F)F)c3)C2)C1`, the Potency was more than 20 µM.

`CCNc1ncc2nc(-c3ccc(F)cc3)c(=O)n(C)c2n1`: the Potency was more than 20 µM. For `CN(Cc1ccco1)c1ncnc2ccc(-c3cccnc3)cc12` the value was more than 20 µM. As to `COC(=O)N1CCC[C@@]2(CCN(C(=O)NC(C)C)C2)C1`, the Potency was more than 20 µM. Regarding `COc1ccccc1-c1ccc2ncnc(N(C)C)c2c1`, the Potency was more than 20 µM. With `COc1ccccc1CN1CC2(CCN(S(=O)(=O)c3ccccc3)CC2)C1`, the Potency is more than 20 µM. On to `CC(=O)N1CCC2(CC1)CCN(c1ccc(-c3ccccc3)cc1)CC2`, for which the Potency was more than 20 µM. For `CCNc1ncc2nc(-c3cccs3)c(=O)n(C)c2n1` the value was more than 20 µM; for `COc1ccc(Oc2ncc3ncc(=O)n(Cc4ccc(F)cc4)c3n2)cc1`, more than 20 µM; for `O=C(c1ccco1)N1CCC[C@@]2(CCN(c3ccncc3)C2)C1`, more than 20 µM. For `COc1ncc2nc(CCc3ccccc3)c(=O)n(Cc3cccs3)c2n1` the value was more than 20 µM. Regarding `COc1ccc(CNc2ccnc(-c3ccccc3C(F)(F)F)n2)c(OC)c1`, the Potency is more than 20 µM.

On to `O=c1c(-c2ccc(F)c(F)c2)nc2cncnc2n1Cc1ccc(F)cc1`, for which the Potency was more than 20 µM. For `CN(C)c1ccc(-c2cncnc2NCCc2cnc[nH]2)cc1` the value was more than 20 µM. The same measure for `COc1ccc(-n2c(=O)cnc3cnc(Oc4cccc(Cl)c4)nc32)cc1`: more than 20 µM; for `COc1ccc(-c2nc3cnc(Nc4cccc(OC)c4)nc3n(C[C@H]3CCCO3)c2=O)cc1`: 14.4 µM; for `COCCn1c(=O)cnc2cnc(N3CCN(C)CC3)nc21`: more than 20 µM.
